PubChem BioAssay AID1159580 (chemical genetic matrix, 2015)
In all, about 5,500 compounds went through this assay and about 2,000 (36%) were called active. Another 18% or so got no clear call; they are omitted. Rule as the data show it: active = normalized growth mostly below about 0.91 (no sharp cut-off); inconclusive = no clear call, values can overlap the other calls; inactive = mostly above about 0.92. This is one part of the list.

Assay: chemical genetic growth profiling, strain panel (AID 1159580);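 also: tested at 20 µM; growth read once vehicle control cultures reached saturation at 30 °C; 1 = growth at the plate median or of vehicle wells; lower values mean less growth of the strain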
Details: growth OD

Measured: normalized growth

CC1(C)O[C@@H]2CC3C4C[C@H](F)C5=CC(=O)C=CC5(C)C4C(O)CC3(C)[C@]2(C(=O)CO)O1 (some centres undefined)
inactive: S. cerevisiae deletion strains, locus YKL009W, strain mrt4, active compounds read low 0.996 | S. cerevisiae deletion strains, locus YKL068W, active compounds read low 0.992 | S. cerevisiae deletion strains, locus YKL085W, strain MDH1 (second series), active compounds read low 1.01 | S. cerevisiae deletion strains, locus YKL085W, strain MDH1, active compounds read low 1.01 | S. cerevisiae deletion strains, locus YKL160W, strain elf1, active compounds read low 0.967 | S. cerevisiae deletion strains, locus YKL190W, strain CNB1, active compounds read low 1.01 | S. cerevisiae deletion strains, locus YKR001C, strain vps1, active compounds read low 1.01 | S. cerevisiae deletion strains, locus YKR026C, strain gcn3, active compounds read low 0.988 | S. cerevisiae deletion strains, locus YKR091W, strain srl3, active compounds read low 0.985 | S. cerevisiae deletion strains, locus YLL001W, strain dnm1, active compounds read low 0.978 | S. cerevisiae deletion strains, locus YLL026W, active compounds read low 1.02 | S. cerevisiae deletion strains, locus YLL041C, strain sdh2, active compounds read low 0.981 | S. cerevisiae deletion strains, locus YLR027C, strain aat2, active compounds read low 0.992 | S. cerevisiae deletion strains, locus YLR039C, strain RIC1, active compounds read low 0.995 | S. cerevisiae deletion strains, locus YLR058C, strain SHM2, active compounds read low 1.02 | S. cerevisiae deletion strains, locus YLR102C, strain apc9, active compounds read low 0.981 | S. cerevisiae deletion strains, locus YLR113W, strain HOG1, active compounds read low 1.04 | S. cerevisiae deletion strains, locus YLR221C, strain rsa3, active compounds read low 1.02 | S. cerevisiae deletion strains, locus YLR258W, strain gsy2, active compounds read low 0.984 | S. cerevisiae deletion strains, locus YLR262C, strain YPT6 (second series), active compounds read low 0.969 | S. cerevisiae deletion strains, locus YLR262C, strain YPT6, active compounds read low 1 | S. cerevisiae deletion strains, locus YLR268W, strain sec22, active compounds read low 1.01 | S. cerevisiae deletion strains, locus YLR320W, strain mms22, active compounds read low 0.981 | S. cerevisiae deletion strains, locus YLR330W, strain CHS5, active compounds read low 1.02 | S. cerevisiae deletion strains, locus YLR342W, strain FKS1 (second series), active compounds read low 1 | S. cerevisiae deletion strains, locus YLR342W, strain FKS1, active compounds read low 0.978 | S. cerevisiae deletion strains, locus YLR357W, strain rsc2, active compounds read low 0.933 | S. cerevisiae deletion strains, locus YLR370C, strain arc18, active compounds read low 0.981 | S. cerevisiae deletion strains, locus YLR371W, strain rom2, active compounds read low 0.988 | S. cerevisiae deletion strains, locus YLR384C, strain iki3, active compounds read low 0.992 | S. cerevisiae deletion strains, locus YLR418C, strain cdc73, active compounds read low 0.977 | S. cerevisiae deletion strains, locus YML016C, strain PPZ1, active compounds read low 1.02 | S. cerevisiae deletion strains, locus YML032C, strain rad52, active compounds read low 0.979 | S. cerevisiae deletion strains, locus YML120C, strain ndi1, active compounds read low 1 | S. cerevisiae deletion strains, locus YML124C, strain tub3, active compounds read low 0.992 | S. cerevisiae deletion strains, locus YMR058W, strain fet3, active compounds read low 1.01 | S. cerevisiae deletion strains, locus YMR078C, strain ctf18, active compounds read low 1 | S. cerevisiae deletion strains, locus YMR125W, strain sto1, active compounds read low 0.979 | S. cerevisiae deletion strains, locus YMR129W, active compounds read low 1.01 | S. cerevisiae deletion strains, locus YMR205C, strain PFK2, active compounds read low 0.981 | S. cerevisiae deletion strains, locus YMR223W, strain ubp8, active compounds read low 0.996 | S. cerevisiae deletion strains, locus YMR231W, strain pep5, active compounds read low 0.978 | S. cerevisiae deletion strains, locus YMR263W, strain SAP30, active compounds read low 1.02 | S. cerevisiae deletion strains, locus YMR307W, strain GAS1, active compounds read low 1.07 | S. cerevisiae deletion strains, locus YNL067W, strain RPL9B, active compounds read low 1.03 | S. cerevisiae deletion strains, locus YNL071W, strain lat1, active compounds read low 0.987 | S. cerevisiae deletion strains, locus YNL153C, strain GIM3, active compounds read low 1.03 | S. cerevisiae deletion strains, locus YNL183C, strain NPR1, active compounds read low 0.953 | S. cerevisiae deletion strains, locus YNL209W, strain ssb2, active compounds read low 0.974 | S. cerevisiae deletion strains, locus YNL233W, strain BNI4, active compounds read low 1.02 | S. cerevisiae deletion strains, locus YNL248C, strain rpa49, active compounds read low 0.927 | S. cerevisiae deletion strains, locus YNL250W, strain rad50, active compounds read low 0.993 | S. cerevisiae deletion strains, locus YNL271C, strain bni1, active compounds read low 0.97 | S. cerevisiae deletion strains, locus YNL298W, strain CLA4, active compounds read low 0.988 | S. cerevisiae deletion strains, locus YNL307C, strain MCK1, active compounds read low 0.98 | S. cerevisiae deletion strains, locus YNL322C, strain KRE1 (second series), active compounds read low 0.963 | S. cerevisiae deletion strains, locus YNL322C, strain KRE1, active compounds read low 1.01 | S. cerevisiae deletion strains, locus YNR049C, strain mso1, active compounds read low 0.974 | S. cerevisiae deletion strains, locus YNR052C, strain pop2, active compounds read low 0.993 | S. cerevisiae deletion strains, locus YOL006C, strain TOP1, active compounds read low 1.01 | S. cerevisiae deletion strains, locus YOL012C, strain htz1 0.907 | S. cerevisiae deletion strains, locus YOL147C, strain pex11, active compounds read low 0.992 | S. cerevisiae deletion strains, locus YOR001W, strain rrp6, active compounds read low 1.01 | S. cerevisiae deletion strains, locus YOR061W, strain CKA2, active compounds read low 1.02 | S. cerevisiae deletion strains, locus YOR069W, strain VPS5, active compounds read low 1.01 | S. cerevisiae deletion strains, locus YOR070C, strain gyp1, active compounds read low 0.984 | S. cerevisiae deletion strains, locus YOR080W, strain dia2, active compounds read low 0.977 | S. cerevisiae deletion strains, locus YOR083W, strain WHI5, active compounds read low 0.918 | S. cerevisiae deletion strains, locus YOR106W, strain vam3, active compounds read low 0.976 | S. cerevisiae deletion strains, locus YOR136W, strain idh2, active compounds read low 0.994 | S. cerevisiae deletion strains, locus YOR144C, strain elg1, active compounds read low 0.984 | S. cerevisiae deletion strains, locus YOR184W, strain ser1, active compounds read low 0.982 | S. cerevisiae deletion strains, locus YOR231W, strain MKK1, active compounds read low 1.02 | S. cerevisiae deletion strains, locus YOR265W, strain rbl2, active compounds read low 1.01 | S. cerevisiae deletion strains, locus YOR270C, strain vph1, active compounds read low 0.955 | S. cerevisiae deletion strains, locus YOR290C, strain snf2, active compounds read low 0.964 | S. cerevisiae deletion strains, locus YOR316C, strain cot1, active compounds read low 0.983 | S. cerevisiae deletion strains, locus YPL051W, strain arl3, active compounds read low 0.981 | S. cerevisiae deletion strains, locus YPL055C, strain LGE1, active compounds read low 1.04 | S. cerevisiae deletion strains, locus YPL078C, strain atp4, active compounds read low 0.977 | S. cerevisiae deletion strains, locus YPL106C, strain sse1, active compounds read low 0.95 | S. cerevisiae deletion strains, locus YPL240C, strain hsp82, active compounds read low 0.992 | S. cerevisiae deletion strains, locus YPL256C, strain CLN2, active compounds read low 1.03 | S. cerevisiae deletion strains, locus YPR119W, strain clb2, active compounds read low 0.987 | S. cerevisiae deletion strains, locus YPR141C, strain kar3, active compounds read low 0.996 | S. cerevisiae deletion strains, locus YPR163C, strain tif3, active compounds read low 0.988 | S. cerevisiae deletion strains, locus YPR167C, strain met16, active compounds read low 0.987 | S. cerevisiae deletion strains, strain wtn01, active compounds read low 0.984 | S. cerevisiae strains, strain wild type, active compounds read low 1.02
